From doi:10.1101/2023.07.10.548322

The sequences below were run against alpha-synuclein (aSyn) WT (human, UniProt P37840 1-140) (assay: RNA Bind-n-Seq). Conditions: ssRNA.
For UGGGGGUGGAUG, the binding signal was 43.8 enrichment score. AGGGGGGAGCAG showed a binding signal of 49.1 enrichment score. Work on UUGGGCGGGUAG yielded a binding signal of 49.1 enrichment score. For GCGGGGUUAGGG, the binding signal was 49.1 enrichment score. Sequence AGGGGGAUGUGG has a binding signal of 54.6 enrichment score. UAGGUUGGGGGU gave a binding signal of 46.4 enrichment score. Work on GGAGGUGGUGGA yielded a binding signal of 46.4 enrichment score. In the case of GUGGGGGGGCAU, the binding signal is reported as 43.8 enrichment score. UGGGUGGGAAGG was tested, and the binding signal was 43.8 enrichment score. In the case of GAGGAGGGUGGG, the binding signal is reported as 57.4 enrichment score. With UGGGGUAUUGGG the binding signal was 43.8 enrichment score. In the case of GGCGGGGGGUGA, the binding signal is reported as 43.8 enrichment score. In the case of GAGGUGGUAGGG, the binding signal is reported as 57.4 enrichment score. Sequence AGUGGCGGAGGG has a binding signal of 43.8 enrichment score. GUGGGGGUGGAU was tested, and the binding signal was 60.2 enrichment score. UGGGGAGUGGGU gave a binding signal of 51.8 enrichment score. GGGUGGGUUUGG gave a binding signal of 43.8 enrichment score. Work on GUGGAGAGGUGG yielded a binding signal of 54.6 enrichment score. For GAGGCGGGAGGG, the binding signal was 43.8 enrichment score. AGUGGGUGUGGA was tested, and the binding signal was 49.1 enrichment score. With GGCGGUUGUUGG the binding signal was 46.4 enrichment score. For GAGGUGGAGGGU, the binding signal was 57.4 enrichment score. With GGGGAUGGUAGG the binding signal was 43.8 enrichment score. Work on GGAGGUGGUGCG yielded a binding signal of 41.1 enrichment score. In the case of GUGGGGAAGGGU, the binding signal is reported as 49.1 enrichment score. Sequence UGGAUGGCGGGG has a binding signal of 43.8 enrichment score. Sequence CGGGUGGGAUGG has a binding signal of 43.8 enrichment score. AGUGGGGGGGUG showed a binding signal of 43.8 enrichment score. Sequence GGUAGGCUGUGG has a binding signal of 49.1 enrichment score. With AGGGUGGCGGUG the binding signal was 49.1 enrichment score. In the case of GGUGGGUUUGGG, the binding signal is reported as 65.9 enrichment score. In the case of GGAUGGUUGGUG, the binding signal is reported as 54.6 enrichment score. Sequence AUGGGGUGGGCG has a binding signal of 41.1 enrichment score. GGGGGUGGCAGA was tested, and the binding signal was 43.8 enrichment score.
